In all, about 5,500 compounds went through this assay and about 2,000 (36%) were called active. Roughly 18% stayed inconclusive and do not appear here. Rule as the data show it: active = normalized growth mostly below about 0.91 (no sharp cut-off); inconclusive = no clear call, values can overlap the other calls; inactive = mostly above about 0.92. The list shows a part of the results.
Experiment: chemical genetic growth profiling, strain panel (AID 1159580);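 also: tested at 20 µM; growth read once vehicle control cultures reached saturation at 30 °C; 1 = growth at the plate median or of vehicle wells; lower values mean less growth of the strain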
Details: S. cerevisiae deletion strains, growth OD

Measured: normalized growth

CC12CCC(OC(=O)c3ccccc3)CC1CCc1ccccc12 (configuration not stated)
active: locus YEL061C, strain CIN8 (second series), stronger effect = lower value 0.841 | locus YER016W, strain bim1, stronger effect = lower value 0.907
inactive: locus YAL021C, strain ccr4, stronger effect = lower value 0.986 | locus YAL026C, strain drs2, stronger effect = lower value 0.99 | locus YAL030W, strain snc1, stronger effect = lower value 0.999 | locus YBL061C, strain skt5, stronger effect = lower value 0.995 | locus YBR009C, strain hhf1, stronger effect = lower value 1 | locus YBR023C, strain chs3, stronger effect = lower value 0.995 | locus YBR171W, strain sec66, stronger effect = lower value 0.968 | locus YBR231C, strain swc5, stronger effect = lower value 0.939 | locus YBR279W, strain paf1, stronger effect = lower value 1.01 | locus YCL011C, strain gbp2, stronger effect = lower value 1 | locus YCL016C, strain dcc1, stronger effect = lower value 0.991 | locus YCL061C, strain MRC1, stronger effect = lower value 0.998 | locus YCL069W, strain vba3, stronger effect = lower value 0.996 | locus YCR088W, strain abp1, stronger effect = lower value 0.984 | locus YDL005C, strain med2, stronger effect = lower value 0.987 | locus YDL040C, strain nat1, stronger effect = lower value 0.979 | locus YDR001C, strain nth1, stronger effect = lower value 0.985 | locus YDR069C, strain doa4, stronger effect = lower value 0.98 | locus YDR137W, strain rgp1, stronger effect = lower value 0.964 | locus YDR159W, strain sac3, stronger effect = lower value 0.99 | locus YDR195W, strain ref2 0.964 | locus YDR297W, strain sur2, stronger effect = lower value 0.995 | locus YDR334W, strain swr1, stronger effect = lower value 0.959 | locus YDR335W, strain msn5, stronger effect = lower value 0.997 | locus YDR392W, strain spt3, stronger effect = lower value 0.866 | locus YEL003W, strain gim4, stronger effect = lower value 0.985 | locus YEL037C, strain rad23, stronger effect = lower value 0.991 | locus YER015W, strain faa2, stronger effect = lower value 0.998 | locus YER111C, strain swi4, stronger effect = lower value 0.988 | locus YER155C, strain BEM2 (second series), stronger effect = lower value 0.967 | locus YFR010W, strain ubp6, stronger effect = lower value 0.992 | locus YGL167C, strain pmr1, stronger effect = lower value 0.981 | locus YGL173C, strain kem1, stronger effect = lower value 0.987 | locus YGL227W, strain vid30, stronger effect = lower value 0.986 | locus YGL240W, strain doc1, stronger effect = lower value 0.952 | locus YGL253W, strain hxk2, stronger effect = lower value 1.01 | locus YHR013C, strain ard1, stronger effect = lower value 0.855 | locus YHR027C, strain rpn1, stronger effect = lower value 0.999 | locus YHR142W, strain chs7, stronger effect = lower value 1.01 | locus YJL092W, strain hpr5, stronger effect = lower value 0.989 | locus YJL095W, strain BCK1 (second series), stronger effect = lower value 1 | locus YJL115W, strain asf1, stronger effect = lower value 0.989 | locus YJL129C, strain trk1, stronger effect = lower value 0.999 | locus YJL154C, strain vps35, stronger effect = lower value 0.992 | locus YJL164C, strain tpk1, stronger effect = lower value 0.989 | locus YJL166W, strain qcr8, stronger effect = lower value 1 | locus YJL187C, strain SWE1, stronger effect = lower value 1 | locus YKL160W, strain elf1, stronger effect = lower value 1 | locus YKR026C, strain gcn3, stronger effect = lower value 0.965 | locus YKR091W, strain srl3, stronger effect = lower value 0.984 | locus YLL001W, strain dnm1, stronger effect = lower value 1.01 | locus YLL026W, stronger effect = lower value 0.993 | locus YLL041C, strain sdh2, stronger effect = lower value 0.994 | locus YLR027C, strain aat2, stronger effect = lower value 1.01 | locus YLR221C, strain rsa3, stronger effect = lower value 1 | locus YLR258W, strain gsy2, stronger effect = lower value 1 | locus YLR262C, strain YPT6 (second series), stronger effect = lower value 1.04 | locus YLR320W, strain mms22, stronger effect = lower value 1 | locus YLR342W, strain FKS1, stronger effect = lower value 0.987 | locus YLR357W, strain rsc2, stronger effect = lower value 0.986 | locus YLR370C, strain arc18, stronger effect = lower value 0.995 | locus YLR384C, strain iki3, stronger effect = lower value 1 | locus YML120C, strain ndi1, stronger effect = lower value 1 | locus YMR058W, strain fet3, stronger effect = lower value 1 | locus YMR125W, strain sto1, stronger effect = lower value 0.975 | locus YMR129W, stronger effect = lower value 0.986 | locus YMR205C, strain PFK2, stronger effect = lower value 1.01 | locus YMR231W, strain pep5, stronger effect = lower value 0.99 | locus YNL071W, strain lat1, stronger effect = lower value 0.992 | locus YNL209W, strain ssb2, stronger effect = lower value 0.997 | locus YNL248C, strain rpa49, stronger effect = lower value 1.01 | locus YNL322C, strain KRE1 (second series), stronger effect = lower value 0.982 | locus YNR049C, strain mso1, stronger effect = lower value 0.994 | locus YOR001W, strain rrp6, stronger effect = lower value 0.999 | locus YOR070C, strain gyp1, stronger effect = lower value 1.01 | locus YOR080W, strain dia2, stronger effect = lower value 0.965 | locus YOR083W, strain WHI5, stronger effect = lower value 0.995 | locus YOR106W, strain vam3, stronger effect = lower value 1.01 | locus YOR265W, strain rbl2, stronger effect = lower value 0.998 | locus YOR270C, strain vph1, stronger effect = lower value 1.06 | locus YOR290C, strain snf2, stronger effect = lower value 0.955 | locus YPL051W, strain arl3, stronger effect = lower value 1 | locus YPL078C, strain atp4, stronger effect = lower value 1.01 | locus YPL106C, strain sse1, stronger effect = lower value 0.992 | locus YPL240C, strain hsp82, stronger effect = lower value 0.988

Source: PubChem BioAssay AID1159580 (chemical genetic matrix, 2015)
